# Measured values reported in article PMC4336329 (PLoS ONE, 2015).
# The campaign covered roughly 310,000 compounds. About 14,000 (4.5%) showed an effect of 50% or more. The effect is printed as a negative number. This is one part of a sample in which strong results are shown more often than they occur.
# Biological target: human ether-à-go-go-related gene (hERG) potassium channel (human, UniProt Q12809)
# Assay: primary screen, population patch clamp on CHO cells stably expressing hERG; higher = less effect of the substance
# 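Further: peak tail current of the secondary pulse compared with the same well before compound.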
# Chain of human ether-à-go-go-related gene (hERG) potassium channel (Q12809 whole entry, looked up): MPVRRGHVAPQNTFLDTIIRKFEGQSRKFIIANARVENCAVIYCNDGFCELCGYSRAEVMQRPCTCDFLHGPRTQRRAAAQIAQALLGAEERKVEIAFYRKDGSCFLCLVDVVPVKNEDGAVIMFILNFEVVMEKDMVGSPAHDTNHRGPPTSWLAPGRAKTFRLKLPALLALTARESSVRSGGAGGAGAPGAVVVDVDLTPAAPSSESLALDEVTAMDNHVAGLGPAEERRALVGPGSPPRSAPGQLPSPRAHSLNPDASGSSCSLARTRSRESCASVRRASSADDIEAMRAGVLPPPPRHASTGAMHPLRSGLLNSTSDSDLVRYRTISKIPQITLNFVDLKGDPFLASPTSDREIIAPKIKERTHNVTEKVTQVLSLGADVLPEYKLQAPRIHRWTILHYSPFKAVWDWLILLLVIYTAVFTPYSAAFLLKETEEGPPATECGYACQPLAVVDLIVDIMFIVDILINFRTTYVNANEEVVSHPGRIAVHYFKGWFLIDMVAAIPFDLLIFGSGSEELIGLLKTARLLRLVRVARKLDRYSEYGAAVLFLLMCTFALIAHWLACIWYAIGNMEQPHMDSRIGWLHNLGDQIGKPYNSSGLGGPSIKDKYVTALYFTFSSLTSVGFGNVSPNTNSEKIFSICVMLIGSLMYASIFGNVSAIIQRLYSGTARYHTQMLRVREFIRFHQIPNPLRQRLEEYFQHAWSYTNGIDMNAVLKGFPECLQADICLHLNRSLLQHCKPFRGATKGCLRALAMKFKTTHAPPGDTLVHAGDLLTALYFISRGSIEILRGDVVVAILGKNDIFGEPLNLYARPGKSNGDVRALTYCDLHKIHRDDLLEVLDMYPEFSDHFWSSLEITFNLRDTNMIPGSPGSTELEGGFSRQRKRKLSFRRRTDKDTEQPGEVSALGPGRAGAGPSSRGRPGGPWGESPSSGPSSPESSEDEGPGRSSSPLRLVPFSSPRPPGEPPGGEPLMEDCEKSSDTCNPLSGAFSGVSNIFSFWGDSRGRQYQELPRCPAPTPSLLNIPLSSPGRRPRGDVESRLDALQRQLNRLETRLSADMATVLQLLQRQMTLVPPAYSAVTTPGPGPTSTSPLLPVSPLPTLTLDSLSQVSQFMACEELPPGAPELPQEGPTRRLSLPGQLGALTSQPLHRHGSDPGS
row,SMILES,"hERG current change (%, negative = inhibition) at 10uM [%]"
1,CCOCCN1CCN(c2nnc3n2-c2ccc(Cl)cc2C(c2ccccc2Cl)=NC3)CC1.O=CO,-76.5
2,Cc1ccc(S(=O)(=O)NCC(c2ccc3c(c2)OCO3)N2CCOCC2)cc1 (stereo not shown),-8.63
3,O=C(CCN1C(=O)/C(=C\c2cccc(Br)c2)SC1=S)NCCCN1CCOCC1,-63.4
4,Cc1ccsc1/C=N/Nc1ncc(Cl)cc1Cl,5.75
5,O=C(Nc1ccccc1Cl)c1cc[n+]([O-])cc1,27.8
6,Cc1ccc(F)c(NC(=O)C2CCCCC2C(=O)O)c1 (stereo not shown),8.23
7,CCn1cc(C(=O)NC2CCCCC2)c(=O)c2cc(S(=O)(=O)N(C)C)ccc21,2.38
8,CCCn1cc(CN2CCC(Cc3cccc(F)c3)(C(=O)OCC)CC2)c(C)n1,-67.2
9,COc1ccc(NC(=O)C2CCCN(c3c4c(nc5ncnn35)CCC4)C2)cc1 (stereo not shown),-61.6
10,CN(C)S(=O)(=O)c1ccc(C(=O)N2CC(=O)Nc3ccc(F)cc3C2c2ccc(F)cc2)cc1 (stereo not shown),-21
11,COC(=O)c1ccc(/C=C2\Oc3ccccc3NC2=O)cc1,15.5
12,O=C(CN1CCOCC1)Nc1cc(C(F)(F)F)ccc1Cl,-0.356
13,O=C(NCCN1CCOCC1)c1sc2ccccc2c1Cl,-6.21
14,O=C(Nc1ccc(C(=O)N2CCCCC2)cc1)c1ccc([N+](=O)[O-])cc1,-1.34
15,Nc1c(C(=O)NC23CC4CC(CC(C4)C2)C3)sc2nc3c(c(C(F)(F)F)c12)CCC3,0.00528
16,COc1ccc(CNC(=O)C(C)Sc2nc3ccccc3c(=O)n2CC2CCCO2)cc1 (stereo not shown),-78.7
17,CC(C)(C)c1cc(-c2n[nH]c(=S)n2-c2ccc(Cl)cc2)n[nH]1,17.3
18,CC(C(=O)Nc1ccc(C#N)cc1)N1CCN(C(=O)C2CC2)CC1 (stereo not shown),-61.2
19,CCOc1ccc(N(CC(=O)NCC2CCCO2)C(=O)CCC(=O)Nc2nccs2)cc1 (stereo not shown),2.69
20,CN1CCN(c2ccc(-c3cccc(NC(=O)COc4ccc(Cl)cc4)c3)nn2)CC1,-50.7
21,O=C1CSC(c2ccc([N+](=O)[O-])cc2)N1C1CCCCC1 (stereo not shown),-47.4
22,O=C(CCc1ccccc1)NCCCN1CCOCC1,12.3
23,CCOC(=O)c1c(NC(=O)COC(=O)CCOc2ccc(OCC)cc2)sc(C(=O)N(C)C)c1C,-8.87
24,CCOc1ccc2nc(N(CCCN(C)C)C(=O)c3ccc(C(=O)c4ccccc4)cc3)sc2c1.Cl,-35.5
25,Br.COc1ccccc1NS(=O)(=O)c1cc(N2Cc3ccccc3C2=N)ccc1N1CCOCC1,-73.3
26,OCC1(Cc2ccccc2Cl)CCN(C/C=C/c2ccccc2)CC1,-68.4
27,Cc1cc(C(=O)Nc2ccc(F)cc2C)n(-c2ccccc2)n1,12.6
28,O=C(Nc1ccc(S(=O)(=O)NCC2CCCO2)cc1)C1CC(=O)N(c2ccccc2)C1 (stereo not shown),3.16

row,SMILES,"hERG current change (%, negative = inhibition) at 10uM [%]"
1,COc1ccc(C(=O)N/C(=C/c2cccs2)C(=O)NCCCn2ccnc2)cc1OC,-7.14
2,Cc1ccc(-n2c(C)cc(/C=C3/C(=O)NC(=O)N(C)C3=O)c2C)cc1,15.2
3,C=CCN(c1ccccc1)S(=O)(=O)c1cccc(C(=O)NCC(c2cccs2)N2CCOCC2)c1 (stereo not shown),-18.7
4,Cc1ccc(C)c(S(=O)(=O)N2CCN(C(=O)CCNS(=O)(=O)c3ccccc3)CC2)c1,-33.6
5,CCCOc1ccc(/C=N/Nc2cc(N3CCOCC3)ncn2)c(O)c1,13.4
6,COCCn1c(SCC(=O)N(C)c2c(N)n(Cc3ccccc3)c(=O)[nH]c2=O)nnc1-c1cccc(C)c1,24.7
7,OCCC1CN(Cc2nc3c(s2)CCCC3)CCN1Cc1ccsc1 (stereo not shown),-14.6
8,COc1ccc(C(=O)NCC(=O)N/N=C/C(C)=C/c2ccccc2)cc1OC,-1.63
9,Cl.Fc1ccc(C(OCCN2CCCC2)c2ccc(Br)cc2)cc1 (stereo not shown),-75.8
10,CCn1c(SCc2ccc(OC)c(F)c2)nc2ccccc2c1=O,23.4
11,CCC1(c2ccccc2)NC(=O)N(CC(=O)Nc2ccc3c(c2)OCO3)C1=O (stereo not shown),-6.09
12,CCN1CCN(C(=O)c2nn(-c3ccc(OC)cc3)c(=O)c3c2c2ccccc2n3C)CC1,-4.67
13,Cc1ccc(Cn2ccc(NC(=O)c3cc(CC(C)C)on3)n2)cc1,-8.08
14,Cc1ccc(OCC(=O)NCCN2CCCC2)cc1.Cl,2.48
15,O=C(c1cccs1)N1CCN(c2ncccn2)CC1,0.299
16,OCCC1CN(Cc2nc3ccccc3s2)CCN1C1CCCC1 (stereo not shown),-48.9
17,C=CC[C@]12C[C@@H](OC)C(=O)C=C1O[C@@H](c1ccc(OC)c(OC)c1)[C@H]2C,14.5
18,COc1ccc(NC(=O)CSc2nc3c([nH]c4ccccc43)c(=O)n2C)c(OC)c1,19
19,CCOC(=O)c1c(CN2CCOCC2)n(C)c2cc(Br)c(O)c(CN(C)C)c12,-27.4
20,C=C1C[C@H]2[C@@H]3C=C(C)C4=CC(=O)CC[C@]4(C)[C@H]3CC[C@]2(C)[C@@]1(OC(C)=O)C(C)=O,-21.2
21,CCS(=O)(=O)NCc1nnc2n1-c1ccc(Br)cc1C(c1ccccc1Cl)=NC2,-49
22,Cc1cc(NCCCn2ccnc2)n2ncc(-c3ccc(Cl)cc3)c2n1,-68
23,CN(C)CCNC(=O)CCn1nc(-c2ccc(Cl)cc2)ccc1=O,-15.4
24,Cc1cc(C(=O)Nc2ccc3c(c2)OCCO3)c(C)o1,4.25
25,COc1ccccc1NC(=O)N1CCN(c2ccc(F)cc2)CC1,-18.7
26,CCO[C@H]1OC(C(=O)N2CCCCCCC2)=C[C@@H](c2ccc(C(F)(F)F)cc2)[C@@H]1CCCO,-50.5
27,Cc1cccc(OCC(=O)Nc2ccc(NC(=O)c3ccco3)c(C)c2)c1,-15.3
